The list is not random: actives were taken first. Their share in the collection is about 19%.
IL-1B inflam inh: blocks inflammasome-driven IL-1 beta release. THP-1 LPS/ATP IL-1B secretion, AlphaLISA, 16 h; hits give low values. activity change, % at 57.5 µM. AID 743279. 4.7% of 360,000 active; in the data active = activity change below about -50%; inconclusive = mostly about -30% to -49%
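Secreted IL-1B measured by AlphaLISA bead assay after 16 h compound exposure of THP-1 cells; compounds (final up to 57.5 uM) added 1 h before LPS (250 ng/mL) and ATP (1.25 mM) stimulation; lower signal means less secretion.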
DT40 TDP1 CPT: growth inhibition of DT40 Tdp1-/-;hTDP1 cells with camptothecin (screen for TDP1 inhibitors); chicken DT40 Tdp1-/-;hTDP1 cells + 20 nM CPT, ATP luminescence, 48 h; Potency, µM (titrated, usually from 46.2 µM), actives largely listed as inhibitors; 12% of 420,000 active; AID 686979; also: nearly all actives have a fitted effect of over 55% in size
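Chicken DT40 Tdp1-/- cells stably complemented with human TDP1 were seeded at 400 cells/well in medium containing 20 nM camptothecin, exposed to pin-transferred compounds, and grown at 37 °C for at least 48 hr. Viability was read as ATP luminescence.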
TGFb inhibitor: inhibitors of TGF-b signaling; HepG2 CAGA-GFP TGF-b/SMAD3 reporter, GFP fluorescence, 18 h; TGF-beta stimulated, 500 pg/mL final; Potency, µM (titrated, usually from 46.1 µM), hits mostly inhibitors; 1.2% of 410,000 active; AID 588855; also: nearly all actives have a fitted effect of over 65% in size
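First, reporter cells (HEPG2 CAGA-GFP) rested 2 h at 37 degrees C. Next, compounds were pinned in and TGF-beta added to 500 pg/mL final. After 18 h, GFP was imaged per cell and summed per well.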
HepG2 viability: counter-screen for TGF-b inhibitors: cytotoxicity in HepG2 cells; HepG2 CAGA-GFP viability, ATP luminescence, 18 h; Potency, µM (doses to about 46.1 µM), actives largely listed as cytotoxic; 0.76% of 410,000 active
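CellTiter-Glo luminescence gave cytotoxicity after 18 hours at 37 degrees C. The cells were HepG2 CAGA-GFP in 1% FBS DMEM, stimulated with 500 pg/mL TGF-beta after compound addition. %Activity was normalised to no-cell wells (complete cell-killing) and DMSO (no toxicity), and curves were fitted and classified.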
DT40 TDP1 no CPT: qHTS for Inhibitors of human tyrosyl-DNA phosphodiesterase 1 (TDP1): qHTS in cells in absence of CPT. DT40 Tdp1-/- hTDP1 cells, no CPT, ATP luminescence, 48 h. Potency, µM (series often up to 46.2 µM), hits mostly inhibitors. 15% of 420,000 active; also: nearly all actives have a fitted effect of over 55% in size
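Chicken DT40 Tdp1-/- cells stably complemented with human TDP1 were seeded at 400 cells/well with DMSO in place of 20 nM camptothecin. After compound pinning, cells grew at least 48 hr at 37 °C; viability read by CellTiter-Glo luminescence.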
S-ASM inh: blocks human secretory acid sphingomyelinase | 0.006% of 340,000 active | placental ASM, HMU-PC fluorogenic substrate, 60 min | Potency, µM (doses to about 57.5 µM), usual class: inhibitors | P17405
Target sequence (P17405 47-631 limits assumed): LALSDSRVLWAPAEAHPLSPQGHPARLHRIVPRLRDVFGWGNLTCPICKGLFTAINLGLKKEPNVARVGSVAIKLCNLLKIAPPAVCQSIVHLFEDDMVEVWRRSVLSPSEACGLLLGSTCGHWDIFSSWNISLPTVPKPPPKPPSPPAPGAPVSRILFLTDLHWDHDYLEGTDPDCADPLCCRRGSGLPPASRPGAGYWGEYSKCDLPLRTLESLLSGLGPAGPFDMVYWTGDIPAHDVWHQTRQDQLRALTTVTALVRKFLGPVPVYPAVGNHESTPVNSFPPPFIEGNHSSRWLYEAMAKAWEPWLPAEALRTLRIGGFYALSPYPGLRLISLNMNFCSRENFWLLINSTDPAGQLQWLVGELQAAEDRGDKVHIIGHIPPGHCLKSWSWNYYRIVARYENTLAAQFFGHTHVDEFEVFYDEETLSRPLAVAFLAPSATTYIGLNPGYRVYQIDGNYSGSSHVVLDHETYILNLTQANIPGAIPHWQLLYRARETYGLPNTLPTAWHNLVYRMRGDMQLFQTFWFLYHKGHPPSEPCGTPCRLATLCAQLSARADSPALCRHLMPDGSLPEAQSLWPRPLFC
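qHTS format. ASM enzyme prepared from human placenta hydrolyses the fluorogenic substrate HMU-PC0 (9 uM final) over 60 min at 37 °C after a 10 min compound preincubation.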
A number is an active result; – = inactive; ? = inconclusive; · = no result shown; ! = a repeat was not active; [ ] = dose if it differs, or a comment. Unless noted, calls follow the shape of the dose curve; as a rule, active = well fitted curve in the direction sought with a large enough effect; inconclusive = small, poorly fitted or top-dose-only effect, or another doubt; inactive = no such curve, though single readings can be large; an effect the other way counts as inactive or inconclusive.

SMILES | IL-1B inflam inh | DT40 TDP1 CPT | TGFb inhibitor | HepG2 viability | DT40 TDP1 no CPT | S-ASM inh
COc1ccc2c(c1)C(c1ccc(N(CCCl)CCCl)cc1)=NCC2 | -90 | 16µM | ? | – | 13µM | –
ClC=C(Cl)Cl | · | – | · | · | – | ·
O=C(Nc1ccc(Br)cc1)c1cccc(S(=O)(=O)N2CCc3ccccc32)c1 | · | 23µM | ? | – | 16µM | ·
Cc1ccccc1C(=O)N1Cc2cnnn2-c2ccccc2C1C#N (stereo unspecified) | – | – | ? | – | – | –
COc1ccc(C#Cc2ccc3c(c2)O[C@H](CN(C)C(C)=O)[C@H](C)CN([C@@H](C)CO)S3(=O)=O)cc1 | – | 23.1µM | – | – | 14.6µM | ·
COC(=O)C1=CO[C@@H](C)[C@@H]2CN(CCc3c[nH]c4ccccc34)CC[C@H]12 | – | ? | – | – | ? | –
O=C1CC[C@@]2(O)[C@H]3Cc4ccc(O)c5c4[C@@]2(CCN3CC2CC2)[C@@H]1O5 | · | – | · | · | – | ·
CCCOc1ccc(C(=O)NC(=S)N2C[C@H]3C[C@H](C2)c2cccc(=O)n2C3)cc1 | – | – | – | – | – | –
CCc1nc2ccc(C(=O)N3CCN(C(=O)c4ccco4)CC3)cn2c1N(C)Cc1ccc(OC)cc1 | – | ? | ? | – | ? | ·
O=C1COc2ccc(C(=O)COC(=O)Cc3ccccc3)cc2N1 | – | – | – | – | – | –
CCN(CC)c1ccc2c(cc1=O)[C@@H](NC)CCc1cc(OC)c(OC)c(OC)c1-2 | – | 1.2µM | ? | – | 1.2µM | –
C=CCN1C(=O)/C(=C/c2cccs2)C(=O)NC1=S | -104 | 16µM | ? | – | 15µM | –
O=C(Oc1ccc([N+](=O)[O-])cc1)N1CCN(/[N+]([O-])=N/Oc2ccc([N+](=O)[O-])cc2[N+](=O)[O-])CC1 | · | · | ? | – | · | ·
O=C(Cc1cccc(C(F)(F)F)c1)N1CCN(CC(=O)N2CCCC2)CC1 | – | – | – | – | – | –
O=c1c(O)c(-c2ccc(O)c(O)c2)oc2c(O)c(O)cc(O)c12 | · | 18.4µM | · | · | ? | ·
Cc1nn(C)c(C)c1C1C(C#N)=C(N)Oc2n[nH]c(C)c21 (stereo unspecified) | – | – | ? | – | – | –
O=C(CCN1CCN(CCO)CC1)N1c2ccccc2Sc2ccc(C(F)(F)F)cc21 | ? | ? | – | – | 23µM | –
COc1cc2c(c(OC)c1OC)-c1ccc(OC)c(=O)cc1[C@@H](NC(C)=O)CC2 | – | 0.016µM | ? | – | 0.19µM! | –
CC(O)C1C=CC=CC(=O)OC2CC3OC4C5OC5(C)CCC4(COC(=O)C4OC4(C)C(O)CO1)C2(C)C31CO1 (stereo unspecified) | -100 | 0.052µM | 0.25µM | – | 0.052µM | –
O=C1NCN(c2ccccc2)C12CCN(C(c1ccccc1OC(F)(F)F)c1nnnn1C1CCCC1)CC2 (stereo unspecified) | – | ? | – | – | ? | ·
Cc1ccccc1CN1Cc2cnnn2-c2ccccc2C1C#N (stereo unspecified) | -102 | 2.6µM | ? | – | 2.1µM | –
CN(C)C(=O)Oc1ccnc2cc(Cl)ccc12 | -73 | – | – | – | ? | –
CCNC(=O)NNC(=O)C1CC(c2cccnc2)=NO1 (stereo unspecified) | – | – | – | – | – | –
COC(=O)C1=C(c2cccc(OCc3ccccc3)c2)C[C@@H]2CC[C@H]1N2C(=O)NCc1ccccc1C(F)(F)F | – | 21µM | – | – | 23µM | –
C[C@@H]1CN([C@@H](C)CO)C(=O)c2c(c3ccccc3n2C)-c2ccccc2CO[C@H]1CN(C)S(=O)(=O)c1ccc(C(F)(F)F)cc1 | – | – | ? | – | – | ·
SMILES | IL-1B inflam inh | DT40 TDP1 CPT | TGFb inhibitor | HepG2 viability | DT40 TDP1 no CPT | S-ASM inh
CC1=C2[C@H]3OC(=O)[C@@H](C)[C@@H]3CC[C@@]2(C)C=CC1=O | – | – | – | – | – | –
O=C1C2CCCN2C(c2cccs2)N1c1ccccn1 (stereo unspecified) | – | – | – | – | – | –
CCN1C[C@]2(CO)CC[C@H](OC)[C@@]34C5C[C@H]6[C@H](OC)C5[C@](O)(C[C@H]6OC)[C@@](O)(C(OC)C23)[C@@H]14 (stereo partly specified) | – | – | – | – | – | –
CCCN(CCC)CCc1c[nH]c2ccccc12 | · | 19.1µM | · | · | ? | ·
COC(=O)C1=C(c2cccc(OCc3ccccc3)c2)C[C@@H]2CC[C@H]1N2C(=O)NCc1cccc(OC)c1 | ? | 23µM | – | – | 15µM | –
CN(Cc1c[nH]c2ccccc12)C1CCCCC1 | – | 0.41µM | – | – | 1.2µM | –
COc1ccccc1CNCC(=O)Nc1cc(S(=O)(=O)N2CCCCC2)ccc1C | -60 | ? | – | – | ? | –
CCCCC1(CCCC)C(=O)NC(=Nc2cccc(C)c2)NC1=O | -56.1 | 16.4µM | ? | – | 18.4µM | –
CCOC(=O)c1c(NC(=O)C(c2ccccc2)c2ccccc2)sc2c1C1CCN2CC1 | – | 20.6µM | ? | – | 23.1µM | –
COc1cc(C=C2C(=O)NC(=O)NC2=O)ccc1OCc1ccc([N+](=O)[O-])cc1 | – | – | – | – | – | –
NCCc1c[nH]c2ccccc12 | – | ? | – | – | – | –
Cc1ccc2c(c1)C1CN(C)CCC1N2C(=O)c1ccccc1NS(=O)(=O)c1cccc(C(F)(F)F)c1 (stereo unspecified) | – | ? | – | – | 13µM | –
COc1ccc(NC(=O)C2Cc3c(-c4cccc(C(C)=O)c4)ccnc3O2)cc1OC (stereo unspecified) | – | 3.3µM | – | – | 4.1µM | ·
N#CC1=C(N)Oc2c(c(=O)oc3ccccc23)C1c1ccncc1 (stereo unspecified) | – | – | – | – | – | –
Cc1nn(Cc2ccccc2Cl)c(C)c1C(=O)OCC(=O)NC1CCCC(C)C1C (stereo unspecified) | – | 21µM | – | – | 23µM | –
CCc1nn(CC(=O)N2CCN(Cc3ccc4c(c3)OCO4)CC2)c(=O)c2cc3occc3n12 | – | ? | – | – | ? | –
CCN(CC)c1nc2ccccc2nc1C(=O)Nc1cccc(C(C)=O)c1 | · | ? | – | – | ? | ·
CCN(CC)Cc1c[nH]c2ccccc12 | – | 10.3µM | – | – | 16.4µM | –
